# Assay results as given in PubChem BioAssay AID2158 (National Center for Advancing Translational Sciences (NCATS), 2009).
# Records with an inconclusive call do not appear. The source made the active and inactive calls. The call rests on the fitted dose curve; in most records, active means well fitted inhibition curve with a large enough effect; inconclusive means small, poorly fitted or top-dose-only effect; inactive means no such curve, though single readings can be large or run the other way.
# Molecular target: Cruzipain (Trypanosoma cruzi) (UniProt P25779)
# Experiment: Confirmation qHTS Assay for Inhibitors of Cruzain; further: nearly all actives have a fitted effect of over 40% in size;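 on activity change, negative = inhibition: plate controls were uninhibited enzyme control for no effect and buffer wells lacking enzyme for full effect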
# Conditions: purified cruzain, Z-FR-AMC fluorescence, 0.01% Triton
# Protocol: Cruzain is a cysteine protease from the tropical parasite Trypanosoma cruzi. This assay protocol is a follow-up and confirmation of related AID 1478 (qHTS Assay for Promiscuous and Specific Inhibitors of Cruzain -- with detergent). Cruzain was assayed by the use of fluorogenic coumarin-based substrate Z-FR-AMC: proteolytic cleavage releases AMC, whose fluorescence is measured at 360 nm excitation and 450 nm emission. Purified cruzain was supplied by the labs of Prof. James McKerrow and Brian Shoichet, UC San Francisco. This assay had 0.01% Triton X-100 concentration. See following references for additional details: Jadhav A, et al. J Med Chem. 2010 Jan 14;53(1):37-51. Mott BT, et al. J Med Chem. 2010 Jan 14;53(1):52-60. Assay Provider: Shoichet, Brian; University of California, San Fancisco Screening Center PI: Austin, C.P. Screening Center: NIH Chemical Genomics Center [NCGC]
# Buffer: 100 mM Sodium Acetate, pH 5.5, 5 mM DTT, Triton X-100 concentration: 0.01%. Reagents/Controls: Buffer in columns 3 and 4 as negative control (no enzyme). Substrate solution: 2 uM final concentration of Z-FR-AMC (catalog number I-1160, Bachem) dispensed throughout the plate. Enzyme: 1.5 nM Cruzain final concentration in columns 1, 2, 5-48. Column 1 is neutral (100% activity). Column 2 contained titration of covalent inhibitor K11777, starting concentration 1 mM, then 1:2 dilution in duplicate). Assay Steps: Three uL of enzyme or buffer were dispensed to 1536-well Greiner black solid bottom plates. Compounds and controls (23 nL) were transferred via Kalypsys PinTool. The plates were incubated for 15 min at room temperature, and then 1 uL of substrate solution was added to start the reaction. The plates were immediately transferred to and read 4 times every 30 seconds for 2 min on ViewLux High-throughput CCD imager (Perkin-Elmer) using 360 nm excitation and 450 nm emission fluorescence protocol. The fluorescence intensity difference between the third and the first time points (time lapse of 60 seconds) was used to compute reaction progress.
# Potency means the concentration at half of the fitted maximal effect.
# Chain of Cruzipain (Trypanosoma cruzi) (P25779 123-467 limits assumed): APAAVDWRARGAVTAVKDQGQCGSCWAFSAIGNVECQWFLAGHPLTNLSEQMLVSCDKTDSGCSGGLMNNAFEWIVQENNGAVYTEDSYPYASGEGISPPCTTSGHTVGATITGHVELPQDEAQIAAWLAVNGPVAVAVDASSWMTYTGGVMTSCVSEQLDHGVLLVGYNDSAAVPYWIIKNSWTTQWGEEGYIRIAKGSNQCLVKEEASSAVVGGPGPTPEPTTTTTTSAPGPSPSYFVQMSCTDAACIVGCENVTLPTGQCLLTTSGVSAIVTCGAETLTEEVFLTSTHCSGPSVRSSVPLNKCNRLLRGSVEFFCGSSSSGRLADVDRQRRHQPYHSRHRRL
SMILES,Potency,"activity change, negative = inhibition"
Cc1ccc(S(=O)(=O)N[C@@H](CCCCN)C(=O)CCl)cc1,282 nM (active),
Cn1nc(-c2ccccc2)nc2c(=O)n(C)c(=O)nc1-2,1410 nM (active),
O=C(Nc1nc(-c2ccccc2)c(-c2ccccc2)s1)c1ccc(S(=O)(=O)N(CCCl)CCCl)cc1,,-8.01% (inactive)
Cn1ncnc2c(=O)n(C)c(=O)nc1-2,2240 nM (active),
CCn1nc(-c2ccccc2)nc2c(=O)n(C)c(=O)nc1-2,3980 nM (active),
Cc1ccc(-c2nc3c(=O)n(C)c(=O)nc-3n(C)n2)cc1,1410 nM (active),
CC(C)OC(=O)c1c(N)n(Cc2ccco2)c2nc3ccccc3nc12,,-8.08% (inactive)
NC(=O)CSc1nnc([C@@H](N)Cc2c[nH]c3ccccc23)o1,15800 nM (active),
N#CC(C#N)=NNc1cccc(Cl)c1,15800 nM (active),
Cc1nc2c(=O)n(C)c(=O)nc-2n(C)n1,2000 nM (active),
CCc1ccccc1NC(=O)CSc1nnc([C@@H](N)Cc2c[nH]c3ccccc23)o1,,-73.4% (inactive)
